Our source for the outcome and AC50 values is PubChem BioAssay (EPA / NIEHS).

Results filed as inconclusive are left out. Activity calls are given as the source filed them. Rule for the calls, unless noted: active = hit-call score of the fitted dose curve at least 0.9, where 1 is the maximum; inactive = score below 0.9.

The target in test [1] is Paired box protein Pax-6 (Homo sapiens) (UniProt P26367). The experiment in a line: ATG_Pax6_CIS: Attagene CIS-FACTORIAL HepG2 Assay for human Paired Box 6 (PAX6) (AID 2282956). As to conditions: HepG2 CIS-FACTORIAL PAX6 reporter transcription, RNA readout; actives raise or lower the signal. The method in brief:
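Transient MRTU transfection of HepG2 → compound exposure 24 h → TriZol RNA, oligo(dT) RT → PCR, 6-FAM primer extension, HpaI cut → capillary electrophoresis; activity fitted both directions against DMSO.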

Test [2] is described as follows: ATG_PXRE_CIS: Attagene CIS-FACTORIAL HepG2 Assay for human Pregnane X Receptor Element (PXRE) (AID 2282957). The note with it: HepG2 Attagene CIS-FACTORIAL PXRE reporter, mRNA; actives raise or lower the signal. The method in brief:
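Cells: HepG2, transiently transfected reporter units under cis promoter control. Exposure: 24 h. Detection: reporter mRNA via RT-PCR/CE fluorescence; bidirectional fitting, DMSO-referenced.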

The nature of test [3]: ATG_PPRE_CIS: Attagene CIS-FACTORIAL HepG2 Assay for human Peroxisome Proliferator-activated Response Element (PPRE) (AID 2282958). As to conditions: HepG2 PPRE cis-element reporter, Attagene transcription factor profiling; actives raise or lower the signal. The method in brief: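 HepG2, transient MRTU transfection (cis promoter elements, endogenous TFs). 24 h dosing. RNA → oligo(dT) RT → PCR → 6-FAM primer extension → HpaI digest → CE. Bidirectional fit vs DMSO.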

Test [4] in a line: ATG_RORE_CIS: Attagene CIS-FACTORIAL HepG2 Assay for human RAR-related Orphan Receptor Element (RORE) (AID 2282959). As to conditions: HepG2 Attagene cis-factorial RORE reporter, mRNA; actives raise or lower the signal. Summed up:
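Transient MRTU transfection of human HepG2 liver cells (FuGene 6); 24 h compound exposure; TriZol RNA, oligo(dT) RT, PCR, FAM labeling, HpaI cut, CE fragment analysis. DMSO = negative control/baseline.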

A short description of test [5]: ATG_Sox_CIS: Attagene CIS-FACTORIAL HepG2 Assay for human SRY-box transcription factor (SOX) (AID 2282960). The note with it: HepG2 Attagene cis-factorial SOX reporter, mRNA; actives raise or lower the signal. Summed up: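 Endogenous factor activity in human liver HepG2 cells carrying transfected cis-regulated reporter units. RNA taken 24 h post-dose, reverse-transcribed, PCR-amplified and sized by capillary electrophoresis. Gain or loss of signal fitted relative to DMSO.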

The target in test [6] is Transcription factor Sp1 (Homo sapiens) (UniProt P08047). The experiment in a line: ATG_Sp1_CIS: Attagene CIS-FACTORIAL HepG2 Assay for human Specificity Protein 1 (Sp1) (AID 2282961). As to conditions: HepG2 Sp1 cis-reporter transcription, actives raise or lower the signal. The method in brief: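 Transient MRTU-transfected HepG2, 24 h compound exposure. Total RNA → oligo(dT) RT → PCR of reporter → 6-FAM primer extension → HpaI digest → CE. Endpoint fitted both directions vs DMSO.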
Chain of Transcription factor Sp1 (Homo sapiens) (P08047 whole entry, looked up): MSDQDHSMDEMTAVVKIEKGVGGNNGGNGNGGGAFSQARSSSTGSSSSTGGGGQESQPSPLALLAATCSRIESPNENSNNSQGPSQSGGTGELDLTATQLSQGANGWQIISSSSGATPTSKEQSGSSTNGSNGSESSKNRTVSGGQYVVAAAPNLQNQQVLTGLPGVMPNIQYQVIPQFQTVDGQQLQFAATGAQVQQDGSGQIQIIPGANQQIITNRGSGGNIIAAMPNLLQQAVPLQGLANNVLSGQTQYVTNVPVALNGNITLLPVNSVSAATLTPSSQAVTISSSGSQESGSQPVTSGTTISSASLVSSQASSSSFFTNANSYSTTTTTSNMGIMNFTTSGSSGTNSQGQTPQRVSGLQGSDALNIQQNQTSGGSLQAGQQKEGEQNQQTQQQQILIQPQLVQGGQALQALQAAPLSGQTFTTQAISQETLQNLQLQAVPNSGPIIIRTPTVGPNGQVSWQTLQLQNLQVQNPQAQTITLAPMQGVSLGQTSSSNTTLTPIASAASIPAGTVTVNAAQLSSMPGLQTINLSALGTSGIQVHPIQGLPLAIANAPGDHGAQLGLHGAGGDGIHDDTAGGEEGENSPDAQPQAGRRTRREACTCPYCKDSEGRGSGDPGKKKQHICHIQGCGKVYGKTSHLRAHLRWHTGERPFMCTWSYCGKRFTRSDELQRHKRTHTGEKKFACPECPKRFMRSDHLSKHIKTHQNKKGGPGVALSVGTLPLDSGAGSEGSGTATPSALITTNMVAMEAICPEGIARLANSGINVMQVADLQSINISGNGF

Test [7] deals with Signal transducer and activator of transcription 3 (Homo sapiens) (UniProt P40763). As to the kind of experiment: ATG_STAT3_CIS: Attagene CIS-FACTORIAL HepG2 Assay for human Signal Transducer and Activator of Transcription 3 (STAT3) (AID 2282963). The note with it: HepG2, Attagene cis-factorial STAT3 reporter transcription; actives raise or lower the signal. The method in brief: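 Transcript-level reporter assay. HepG2 transient MRTU transfection, 24 h exposure, fluorescence detection after RT-PCR and CE; DMSO baseline.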
Chain of Signal transducer and activator of transcription 3 (Homo sapiens) (P40763 whole entry, looked up): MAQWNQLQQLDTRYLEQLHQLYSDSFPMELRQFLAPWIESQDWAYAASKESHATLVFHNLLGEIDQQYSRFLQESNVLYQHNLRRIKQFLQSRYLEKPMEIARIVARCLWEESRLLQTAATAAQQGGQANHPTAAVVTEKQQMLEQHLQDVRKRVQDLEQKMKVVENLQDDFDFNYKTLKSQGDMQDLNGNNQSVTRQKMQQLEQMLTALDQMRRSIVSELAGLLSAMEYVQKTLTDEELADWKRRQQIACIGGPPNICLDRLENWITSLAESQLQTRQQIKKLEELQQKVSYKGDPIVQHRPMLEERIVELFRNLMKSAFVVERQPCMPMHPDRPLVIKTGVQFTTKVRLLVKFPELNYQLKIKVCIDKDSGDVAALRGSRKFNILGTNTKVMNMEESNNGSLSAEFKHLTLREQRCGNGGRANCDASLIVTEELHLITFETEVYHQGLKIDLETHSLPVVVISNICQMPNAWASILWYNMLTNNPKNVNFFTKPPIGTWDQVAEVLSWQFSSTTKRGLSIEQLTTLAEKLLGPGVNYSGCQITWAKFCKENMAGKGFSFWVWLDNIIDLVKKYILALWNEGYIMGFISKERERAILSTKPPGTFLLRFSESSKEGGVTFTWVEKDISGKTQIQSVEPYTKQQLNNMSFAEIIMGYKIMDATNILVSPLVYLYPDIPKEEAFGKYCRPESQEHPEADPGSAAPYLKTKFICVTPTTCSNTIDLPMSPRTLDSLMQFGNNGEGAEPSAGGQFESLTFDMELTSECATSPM

A short description of test [8]: ATG_TA_CIS: Attagene CIS-FACTORIAL HepG2 Assay for human TA Basal Promoter (AID 2282964). As to conditions: HepG2 Attagene CIS-factorial TA basal promoter reporter; actives raise or lower the signal. Summed up: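 Background internal-marker endpoint from a 52-component HepG2 cis-reporter panel. Cells treated 24 h; reporter transcripts quantified via RT-PCR and CE fluorescence against DMSO baseline.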

The nature of test [9]: ATG_TCF_b_cat_CIS: Attagene CIS-FACTORIAL HepG2 Assay for human T-Cell-Factor with beta-catenin (TCF/b-cat) (AID 2282965). The note with it: HepG2 TCF/beta-catenin cis-reporter transcription, actives raise or lower the signal. Summed up: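 HepG2 cells transiently transfected with multiple cis-promoter-regulated reporter transcription units, so endogenous transcription factor activity is measured. Reporter mRNA read 24 hours after dosing by RT-PCR, fluorescent labelling and capillary electrophoresis; bidirectional fitting against DMSO.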

A short description of test [10]: ATG_TAL_CIS: Attagene CIS-FACTORIAL HepG2 Assay for human TAL Basal Promoter (AID 2282966).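 Note: background control endpoint measuring basal TAL promoter reporter mRNA not a specific factor.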 The note with it: HepG2 Attagene cis-factorial TAL promoter reporter; actives raise or lower the signal. The method in brief: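 RT-PCR plus capillary electrophoresis quantifies reporter mRNA induction in transiently transfected HepG2 cells after 24 h chemical treatment. DMSO serves as negative control and baseline for bidirectional fitting.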

Test [11] is described as follows: ATG_TGFb_CIS: Attagene CIS-FACTORIAL HepG2 Assay for human Transforming Growth Factor (TGF) (AID 2282967). The note with it: HepG2 Attagene CIS TGFb reporter, mRNA transcription; actives raise or lower the signal. The method in brief:
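Liver HepG2 line, cis-factorial reporter panel, 24 h dosing. Quantitation: RT-PCR products labeled with 6-FAM, cut with HpaI, resolved by capillary electrophoresis; DMSO-referenced bidirectional analysis.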

A short description of test [12]: ATG_VDRE_CIS: Attagene CIS-FACTORIAL HepG2 Assay for human Vitamin D Receptor Element (VDRE) (AID 2282968). The note with it: HepG2 VDRE cis-reporter transcription, actives raise or lower the signal. Summed up: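 RT-PCR/CE readout of reporter mRNA; HepG2, transient transfection, 24 h dosing; DMSO baseline; bidirectional analysis.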
For test [13], the target named is Estrogen receptor (Homo sapiens) (UniProt P03372). As to the kind of experiment: ATG_ERa_TRANS: Attagene TRANS-FACTORIAL HepG2 Assay for human Estrogen Receptor alpha (ERa) (AID 2282970; active = hit-call score of the fitted dose curve at least 0.9, where 1 is the maximum). As to conditions: HepG2 Attagene TRANS ERa GAL4 reporter, mRNA. Summed up: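 Cells: HepG2, transiently transfected. Construct: GAL4-UAS reporter units regulated by exogenous NR-Gal4 chimeras. Time: 24 h. Detection: reporter mRNA by RT-PCR, capillary electrophoresis, fluorescence. Baseline: DMSO, upward fitting.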
Chain of Estrogen receptor (Homo sapiens) (P03372 whole entry, looked up, the tested form may be a part): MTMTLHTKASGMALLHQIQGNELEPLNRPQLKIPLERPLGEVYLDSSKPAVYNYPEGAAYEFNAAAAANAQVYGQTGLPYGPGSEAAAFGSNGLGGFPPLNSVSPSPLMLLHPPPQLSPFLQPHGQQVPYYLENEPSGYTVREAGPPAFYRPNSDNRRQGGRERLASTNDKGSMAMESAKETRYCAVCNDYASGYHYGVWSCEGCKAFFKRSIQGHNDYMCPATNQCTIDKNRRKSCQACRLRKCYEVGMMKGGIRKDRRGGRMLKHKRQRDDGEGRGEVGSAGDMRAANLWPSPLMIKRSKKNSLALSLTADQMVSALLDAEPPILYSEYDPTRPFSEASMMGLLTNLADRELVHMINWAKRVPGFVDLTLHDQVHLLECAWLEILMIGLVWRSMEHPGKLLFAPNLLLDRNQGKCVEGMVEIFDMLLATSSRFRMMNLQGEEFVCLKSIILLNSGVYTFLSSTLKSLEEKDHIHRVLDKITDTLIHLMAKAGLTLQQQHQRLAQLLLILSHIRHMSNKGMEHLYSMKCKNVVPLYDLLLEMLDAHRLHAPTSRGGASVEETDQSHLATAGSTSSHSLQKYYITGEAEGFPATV

Test [14] addresses Steroid hormone receptor ERR1 (Homo sapiens) (UniProt P11474). The experiment in a line: ATG_ERRa_TRANS: Attagene TRANS-FACTORIAL HepG2 Assay for human Estrogen-Related Receptor alpha (ERRa) (AID 2282971; active = hit-call score of the fitted dose curve at least 0.9, where 1 is the maximum). As to conditions: HepG2 Attagene TRANS reporter, ERRa transactivation. The method in brief:
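Reporter transcripts from ERRa-Gal4 chimera activity measured in transiently transfected human HepG2 cells 24 hours after dosing, using RT-PCR with 6-FAM primer extension, HpaI digestion and capillary electrophoresis; DMSO is baseline.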

Test [15] addresses X-box-binding protein 1 (Homo sapiens) (UniProt P17861). The experiment in a line: ATG_Xbp1_CIS: Attagene CIS-FACTORIAL HepG2 Assay for human X-box Binding Protein 1 (XBP1) (AID 2282972). As to conditions: HepG2 XBP1 cis-element reporter, Attagene multiplex; actives raise or lower the signal. Summed up:
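HepG2, transient MRTU transfection (cis-promoter driven), 24 h compound exposure. Total RNA → oligo(dT) RT → PCR → 6-FAM labeling → HpaI cut → CE. Bidirectional fit vs DMSO.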

Test [16] can be described thus: ATG_M_19_TRANS: Attagene TRANS-FACTORIAL HepG2 Assay for M19 Transcription Factor (Internal Marker) (AID 2282974; active = hit-call score of the fitted dose curve at least 0.9, where 1 is the maximum). As to conditions: HepG2 Attagene TRANS-FACTORIAL M19 internal marker reporter. Summed up:
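Fluorescence of 6-FAM-labelled reporter cDNA fragments, separated by capillary electrophoresis, served as the readout. These derived from HepG2 cells carrying transfected GAL4-UAS reporter units after 24 h dosing, with DMSO as negative control.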

Test [17] can be described thus: ATG_SREBP_CIS: Attagene CIS-FACTORIAL HepG2 Assay for human Sterol Regulatory Element Binding (SREBP) (AID 2282962). As to conditions: HepG2 Attagene cis-factorial SREBP reporter, mRNA; actives raise or lower the signal. The method in brief: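 Transfected HepG2 (cis-regulated reporter library, endogenous TFs) → compound 24 h → total RNA → oligo(dT) RT → reporter-specific PCR → FAM primer extension, HpaI cut → CE fluorescence. Fit bidirectional vs DMSO.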

Test [18] concerns the target Androgen receptor (Homo sapiens) (UniProt P10275). As to the kind of experiment: ATG_AR_TRANS: Attagene TRANS-FACTORIAL HepG2 Assay for human Androgen Receptor (AR) (AID 2282973; active = hit-call score of the fitted dose curve at least 0.9, where 1 is the maximum). As to conditions: HepG2 Attagene TRANS-FACTORIAL AR reporter transcription. Summed up: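 Transcriptional activity of an exogenous AR–Gal4 fusion read as GAL4-UAS reporter transcript levels in transfected human HepG2 cells after 24 h dosing. Detection via RT-PCR, 6-FAM labelling, HpaI digest and capillary electrophoresis; increase over DMSO baseline.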

The nature of test [19]: ATG_PBREM_CIS: Attagene CIS-FACTORIAL HepG2 Assay for human Phenobarbital-responsive Enhancer Module (PBREM) (AID 2282955). The note with it: HepG2 PBREM cis-reporter, Attagene multiplexed transcription; actives raise or lower the signal. The method in brief:
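Endogenous transcription factors in human liver HepG2 cells drive a PBREM cis-element reporter, whose transcript level after 24 h treatment is quantified by RT-PCR with capillary electrophoresis; activity fitted in both directions against DMSO.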

Test [20] has as its target Nuclear receptor subfamily 1 group I member 3 (Homo sapiens) (UniProt Q14994). The experiment in a line: ATG_CAR_TRANS: Attagene TRANS-FACTORIAL HepG2 Assay for human Constitutive Androstane Receptor (CAR) (AID 2282969; active = hit-call score of the fitted dose curve at least 0.9, where 1 is the maximum;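 note: activators raise reporter mRNA above DMSO so AC50 marks induction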). The note with it: HepG2 Attagene TRANS-FACTORIAL CAR reporter. The method in brief:
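HepG2 cells transiently transfected with multiplexed GAL4-UAS reporter units expressing chimeric NR-Gal4 proteins; compound exposure 24 h. Reporter mRNA measured by RT-PCR, 6-FAM labelling, HpaI digestion and capillary electrophoresis; gain-of-signal fitted against DMSO baseline.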

Chain of Paired box protein Pax-6 (Homo sapiens) (P26367 whole entry, looked up): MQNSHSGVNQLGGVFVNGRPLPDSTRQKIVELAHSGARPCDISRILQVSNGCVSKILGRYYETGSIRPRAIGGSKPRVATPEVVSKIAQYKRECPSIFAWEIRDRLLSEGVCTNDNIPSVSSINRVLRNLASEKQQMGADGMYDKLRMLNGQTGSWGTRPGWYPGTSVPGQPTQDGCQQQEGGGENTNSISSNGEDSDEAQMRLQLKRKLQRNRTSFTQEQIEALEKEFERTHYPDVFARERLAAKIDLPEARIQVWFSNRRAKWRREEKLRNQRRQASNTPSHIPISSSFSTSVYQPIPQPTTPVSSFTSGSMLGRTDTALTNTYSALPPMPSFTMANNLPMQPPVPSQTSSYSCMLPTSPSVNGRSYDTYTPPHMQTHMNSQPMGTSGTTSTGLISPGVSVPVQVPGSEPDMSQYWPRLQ
Chain of X-box-binding protein 1 (Homo sapiens) (P17861 whole entry, looked up): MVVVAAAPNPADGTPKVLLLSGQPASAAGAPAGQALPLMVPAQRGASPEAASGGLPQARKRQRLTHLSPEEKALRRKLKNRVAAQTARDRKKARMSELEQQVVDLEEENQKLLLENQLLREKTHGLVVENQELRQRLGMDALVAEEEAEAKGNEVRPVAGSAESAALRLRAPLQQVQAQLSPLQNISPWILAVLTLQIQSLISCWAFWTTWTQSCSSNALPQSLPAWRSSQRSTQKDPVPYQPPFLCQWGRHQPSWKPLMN
Chain of Steroid hormone receptor ERR1 (Homo sapiens) (P11474 whole entry, looked up, the tested form may be a part): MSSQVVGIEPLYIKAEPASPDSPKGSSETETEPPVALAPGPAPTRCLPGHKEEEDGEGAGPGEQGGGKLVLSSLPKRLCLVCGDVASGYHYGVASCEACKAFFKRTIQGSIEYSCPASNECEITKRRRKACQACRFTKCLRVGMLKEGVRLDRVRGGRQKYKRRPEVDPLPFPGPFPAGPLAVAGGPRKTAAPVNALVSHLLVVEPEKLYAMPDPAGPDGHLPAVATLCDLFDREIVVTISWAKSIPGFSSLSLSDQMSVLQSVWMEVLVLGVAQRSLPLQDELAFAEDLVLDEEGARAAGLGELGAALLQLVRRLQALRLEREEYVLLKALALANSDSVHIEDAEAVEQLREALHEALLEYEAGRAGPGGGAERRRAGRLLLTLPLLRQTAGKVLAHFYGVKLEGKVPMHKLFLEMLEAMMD
Chain of Nuclear receptor subfamily 1 group I member 3 (Homo sapiens) (Q14994 whole entry, looked up, the tested form may be a part): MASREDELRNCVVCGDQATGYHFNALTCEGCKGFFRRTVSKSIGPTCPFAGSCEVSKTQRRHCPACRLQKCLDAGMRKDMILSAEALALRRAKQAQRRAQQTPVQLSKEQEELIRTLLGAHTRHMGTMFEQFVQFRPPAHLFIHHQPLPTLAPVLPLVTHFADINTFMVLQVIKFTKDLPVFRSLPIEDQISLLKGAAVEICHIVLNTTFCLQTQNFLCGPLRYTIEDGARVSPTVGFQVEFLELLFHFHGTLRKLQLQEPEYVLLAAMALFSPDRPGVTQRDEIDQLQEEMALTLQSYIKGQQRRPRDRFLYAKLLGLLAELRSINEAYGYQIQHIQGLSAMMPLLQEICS
Chain of Androgen receptor (Homo sapiens) (P10275 whole entry, looked up, the tested form may be a part): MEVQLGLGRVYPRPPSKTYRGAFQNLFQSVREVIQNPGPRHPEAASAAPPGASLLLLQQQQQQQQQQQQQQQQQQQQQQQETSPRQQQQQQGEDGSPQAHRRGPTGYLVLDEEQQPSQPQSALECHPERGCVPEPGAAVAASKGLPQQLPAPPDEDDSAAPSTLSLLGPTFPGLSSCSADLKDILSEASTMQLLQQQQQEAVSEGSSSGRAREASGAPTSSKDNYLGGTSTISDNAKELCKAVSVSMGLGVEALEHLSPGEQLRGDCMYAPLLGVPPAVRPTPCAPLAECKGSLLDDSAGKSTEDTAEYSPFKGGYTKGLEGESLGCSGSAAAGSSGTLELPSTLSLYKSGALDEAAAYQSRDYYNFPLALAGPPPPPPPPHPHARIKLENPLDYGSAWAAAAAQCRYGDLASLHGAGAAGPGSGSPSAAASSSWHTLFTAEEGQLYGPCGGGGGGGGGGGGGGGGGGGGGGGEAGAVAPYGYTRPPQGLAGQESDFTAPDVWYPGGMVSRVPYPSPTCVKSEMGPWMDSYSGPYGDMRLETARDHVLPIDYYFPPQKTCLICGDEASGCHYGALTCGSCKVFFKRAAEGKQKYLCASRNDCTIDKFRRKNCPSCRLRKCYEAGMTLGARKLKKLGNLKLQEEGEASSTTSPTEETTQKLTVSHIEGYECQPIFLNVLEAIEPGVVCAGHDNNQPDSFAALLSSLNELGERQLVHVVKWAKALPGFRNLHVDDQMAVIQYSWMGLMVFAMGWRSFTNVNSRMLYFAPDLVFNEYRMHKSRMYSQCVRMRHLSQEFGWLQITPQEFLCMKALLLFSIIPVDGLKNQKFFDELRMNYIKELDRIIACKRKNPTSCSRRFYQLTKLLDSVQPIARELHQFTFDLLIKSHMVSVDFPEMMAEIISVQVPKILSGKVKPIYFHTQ

One may read the AC50 as the midpoint of the concentration-response curve, whichever way the signal moves. As for `CCNc1nc(Cl)nc(NC(C)C)n1`, the call in [1], in [3], in test [4], in test [5], in test [6] and in test [7] was inactive. The call in test [8], in test [9], in [10], in test [11], in test [12] and in test [13] was inactive. Also, the molecule was called inactive in [14], in [15] and in [16]. For the same molecule, the AC50 in test [2] was 27.4 µM (active) [middle of 4 runs].
With `O=C(Nc1ccccc1)Nc1ccnc(Cl)c1`, the call in test [1], in test [2], in [7], in [8], in test [9] and in [10] was inactive. The molecule was called inactive in test [11], in test [13], in test [14], in test [15], in test [18] and in test [16]. Also, the AC50 was 22.6 µM (active) in test [3]; 67.2 µM (active) in [4]; 11.9 µM (active) in test [5]; 24.9 µM (active) in test [6]; 13.1 µM (active) in [17]; 50 µM (active) in test [12].
For the molecule `CC(C)(C)c1ccc(CSc2cnn(C(C)(C)C)c(=O)c2Cl)cc1`, the half-maximal activity concentration (AC50) in [19] was 0.527 µM (active); in [2] it was 2.14 µM (active); in [4] it was 1.88 µM (active); in [6], 0.0129 µM (active); in test [12], 0.574 µM (active); in test [13], 26.5 µM (active). Moreover, the result in test [1], in [5], in test [17], in [7], in [8] and in test [9] was inactive. The molecule was classed as inactive in [10], in [11], in test [20], in test [14] and in test [15].
